In the supplement of paper PMC4723716 one finds viability index data, which are given here for 15 molecules.

Structures are written as SMILES. The full ranking holds about 3,600 compounds; the median of “viability index relative to DMSO control” is about 0.81, and the lowest 2% start at about 0.13. This excerpt belongs to a sample that is enriched for the lowest values.
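Further: Saponin-lysis sexual stage assay in serum-free medium: MitoTracker Red CMXRos staining plus saponin, high-content imaging, particle count per well divided by plate mean of DMSO wells.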

This assay has as its system Plasmodium falciparum NF54 stage V gametocytes. The assay can be described thus: viability index relative to DMSO control (fraction); higher = less gametocyte killing. The settings on record: 1.25 µM, incubation time: 72 h.
The molecule `Oc1ccccc1C=Nc1ccccc1[Te]c1ccccc1N=Cc1ccccc1O` returned a viability index of 0.0513.
For `CN1CCN(c2ccc(NC(=O)Oc3ccccc3)cc2)CC1`, the viability index is 0.798.
Next, `Cc1c2ccccc2c(C)c2ccccc12`: 1.04.
`COc1ccc(CC2NCC(O)C2OC(C)=O)cc1` (stereo not given) yielded a viability index of 0.
Consider `O=c1cccc2n1CC1CC2CN(Cc2cccc(O)c2)C1` (stereo not given), for which the viability index worked out at 0.898.
Take `N#CC1=C(N)Oc2c(c(=O)oc3ccccc23)C1c1ccoc1` (stereo not given): the viability index worked out at 1.08.
With `O=C(Cn1c2ccccc2c(=O)c2ccccc21)Nc1ccc(Cl)cc1C(=O)c1ccccc1`, the viability index was 0.781.
Consider `NC(=O)CN1CC(O)CC1=O` (stereo not given), for which the viability index stood at 0.0308.
Take `C=CC1CN2CCC1C(C(O)c1ccnc3ccc(OC)cc13)C2` (stereo not given): the viability index is 0.411.
In turn, `CC(C)N1CC=C(c2c[nH]c3ccccc23)CC1` registered a viability index of 0.887.
In the case of `Cc1ccc(-n2c(C)c(C(=O)c3ccccc3)c3cc(O)ccc32)cc1`, the viability index came out at 1.24.
`CC(C)NC(=O)c1cn(Cc2ccccc2)cc(C(=O)NCCc2nc3ccccc3[nH]2)c1=O`: the viability index is 0.942.
Regarding `C=CC1CN2CCC1CC2C(OC(=O)c1ccco1)c1ccnc2ccccc12` (stereo not given), the viability index worked out at 0.46.
In turn, `OC1(c2ccc(Cl)c(C(F)(F)F)c2)CCN(CCOC2c3ccccc3CSc3ccc(Cl)cc32)CC1` (stereo not given) came in with a viability index of 0.589.
`COc1ccc(-c2ccc(C=C3C(=O)NC(=S)NC3=O)o2)cc1Cl`: the viability index stood at 0.866.
